# A selection: hits, their analogues and other compounds. The true share with any hit is near 4.1%.
# MEKK3 PB1 HTS = modulators (inhibitors or enhancers) of MEK5 binding to human MEKK3 PB1 domain; binding response (% of control), % at 10 µM; bead-based flow cytometry, Alexa488-MEK5 binding to MEKK3; actives lie on both sides; 0 = blocked by unlabeled MEK5, 100 = vehicle; 290,000 tested, 1.4% active;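 active means binding response more than 3 SD above or below the average of its plate-row segment, actives on both sides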;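 further: Alexa488 bead fluorescence after subtracting the streptavidin-only scavenger bead signal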
# MEKK2 mut-MEK5 = signal of MEK5 binding to mutant human MEKK2 PB1 domain. bead flow cytometry, Alexa488-MEK5 binding to MEKK2 mutant. percent response, % at 10 µM. 290,000 tested, 0.35% active. AID 1530; in the data active means percent response above about 24%, passing the limit was not always enough
# CHT PAM = allosteric activators of human choline transporter CHT | Q9GZV3 | CHT-expressing cells, membrane potential dye, choline EC20; active compounds read high; LV-AA mutant CHT in HEK293 cells | B-score at 10 µM | 310,000 tested, 0.49% active | AID 488977;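 active means initial fluorescence not abnormally high and integrated response B-score, plate-corrected, over 3 SD above library mean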
# Target sequence (Q9GZV3 whole entry, looked up): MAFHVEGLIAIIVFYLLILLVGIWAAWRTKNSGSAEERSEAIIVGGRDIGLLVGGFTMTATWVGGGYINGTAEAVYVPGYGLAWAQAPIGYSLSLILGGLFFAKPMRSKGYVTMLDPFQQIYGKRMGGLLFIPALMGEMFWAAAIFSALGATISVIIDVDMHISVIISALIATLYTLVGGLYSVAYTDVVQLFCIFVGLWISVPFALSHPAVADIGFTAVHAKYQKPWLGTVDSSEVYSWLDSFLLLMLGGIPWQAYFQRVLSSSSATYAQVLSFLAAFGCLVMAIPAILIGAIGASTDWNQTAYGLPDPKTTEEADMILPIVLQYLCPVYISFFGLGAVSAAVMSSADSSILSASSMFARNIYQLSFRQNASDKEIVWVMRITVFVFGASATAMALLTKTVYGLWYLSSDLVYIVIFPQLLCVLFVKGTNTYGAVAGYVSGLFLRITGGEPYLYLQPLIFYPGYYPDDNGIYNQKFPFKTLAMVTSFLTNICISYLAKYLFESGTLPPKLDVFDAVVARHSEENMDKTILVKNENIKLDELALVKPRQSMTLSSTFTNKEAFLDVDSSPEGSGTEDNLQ
# CHT block = inhibits the human high affinity choline transporter; 310,000 tested, 0.86% active; CHT-expressing cells, membrane potential dye, choline response; active compounds read low; Q9GZV3; B-score at 10 µM;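 active means B-score over 3 SD under the library average, and starting fluorescence ratio not unusually high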;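 further: choline stimulus applied at its EC90 after an EC20 pre-addition; B-score computed on integrated fluorescence ratio after choline addition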
# SUMO Mot1 rescue = blocks SUMOylation pathway, rescuing yeast Mot1-301 growth; S. cerevisiae Mot1-301 growth rescue, ATP luminescence, 38.5C; percent above DMSO median, 100 means doubled; 320,000 tested, 1% active; AID 2716; growth rescue, % at 18.8 µM;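 active means every valid replicate shows activation above 250% relative to neutral control wells; inactive means the rest, any valid replicate at or below 250%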;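 further: OY570 slx delta 5 strain wells were the positive control but not used for scaling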
# MEKK2wt PB1 HTS = raises or lowers MEK5 binding to wildtype human MEKK2 PB1 domain | AID 1531 | 290,000 tested, 1.1% active | binding response (% of control), % at 10 µM | Q9Y2U5 | bead flow cytometry, Alexa488-MEK5 binding to MEKK2 WT; actives lie on both sides; in the data active means binding response below about 67% or above about 130%
# MEKK2wt confirm = raises or lowers MEK5 binding to wildtype human MEKK2, retest | shares compounds with MEKK3 PB1 HTS | bead flow cytometry, Alexa488-MEK5 binding to MEKK2 WT; actives lie on both sides | binding response (% of control), % at 10 µM | 5,900 tested, 2.4% active; in the data active means binding response below about 16% or above about 210%; inactive means in between
# MEKK2mut confirm = signal of MEK5 binding to mutant human MEKK2, retest. percent response, % at 10 µM. 5,900 tested, 2% active. bead flow cytometry, Alexa488-MEK5 binding to MEKK2 mutant. shares compounds with MEKK3 PB1 HTS; in the data active means percent response mostly above about 71%, no sharp cut-off; inactive means mostly below about 38%;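 further: higher means compound restores mutant binding toward wildtype level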
# MEKK3-MEK5 inh = confirmation of inhibitors of MEK5 binding to human MEKK3 | bead flow cytometry, Alexa488-MEK5 binding to MEKK3; active compounds read low | binding response (% of control), % at 10 µM | shares compounds with MEKK3 PB1 HTS | 5,900 tested, 1.8% active | AID 1894;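 active means binding response below 72% of control, or above a set upper limit, though filed actives all read lower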;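 further: 100% = DMSO only wells and 0% = binding blocked by excess unlabeled MEK5; lower values mean stronger disruption of MEK5 binding to MEKK3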
# Numbers without * were called inactive; i = inactive; . = no result given; [ ] = dose if it differs, or a comment.
SMILES,MEKK3 PB1 HTS,MEKK2 mut-MEK5,CHT PAM,CHT block,SUMO Mot1 rescue,MEKK2wt PB1 HTS,MEKK2wt confirm,MEKK2mut confirm,MEKK3-MEK5 inh
COc1cc(-c2nc(C(=O)NC3CCN(Cc4ccccc4)CC3)cc3c2[nH]c2ccccc23)cc(OC)c1OC,105,21,i,i,-8,147*,170,47,107
O=C(NCC(=O)N1CCOCC1)c1ccc(Cl)c(Cl)c1,.,.,.,.,9,.,.,.,.
Brc1ccc(C2=Nc3cccc4cccc(c34)N2)o1,142*,2,i,i,-33,109,99,3,98
Nc1nc(Cl)cc(-c2ccccc2)n1,96,-6,i,i,-9,90,.,.,.
Cc1cccc(NC(=O)CN2C(=O)N/C(=C/c3ccc(C)o3)C2=O)c1,129*,1,i,i,-20,105,103,4,99
COc1ccc(N(C(=O)CNC(=O)c2cccs2)C(C(=O)NCC2CCCO2)c2ccccc2)cc1 (stereo not drawn),5.0*[inhibitor],-19,i,i,-6,6.0*[inhibitor],105,4,104
Cc1c([N+](=O)[O-])c(C/C=N/O)nn1C,101,-1,.,.,.,97,.,.,.
CCOc1ccc(NC(=O)c2ccc(NC(=O)c3cn4c5c(c(N6CCN(C)CC6)c(F)cc5c3=O)OCC4C)cc2)cc1 (stereo not drawn),45*[inhibitor],-8,i,i,8,70,181,40,85
C[n+]1cn(Cc2ccc(C#N)cc2)c2ccccc21,99,1,i,i,-4,101,.,.,.
COc1cc2c(cc1NC(=O)Nc1ccccc1)oc1ccccc12,105,18,i,i,38,140*,157,16,96
O=C(NCc1ccccc1)C(=O)NCC1OCCN1C(=O)c1ccc(Cl)cc1 (stereo not drawn),100,-2,i,i,-8,98,.,.,.
CC1CC(C)CN(CCCNC(=O)C2CCN(S(=O)(=O)N3CCCCC3)CC2)C1 (stereo not drawn),123*,10,i,i,531,118,109,15,108
CN(C)CCCn1cnc2c(c1=N)C(c1ccccc1)c1ccc3ccccc3c1O2 (stereo not drawn),101,26*,i,i,-3,170*,194,64,103
CC1(C)Cc2c(C#N)c(NCc3ccco3)nc(-c3ccco3)c2CO1,104,1,i,i,-3,99,.,.,.
CCc1c(O)nc(SCC(=O)Nc2ccccc2OC)[nH]c1=O,104,2,i,i,-14,108,.,.,.
COc1ccc(NC(=S)NCCN2CCOCC2)c(OC)c1,106,5,i,i,-11,111,.,.,.
COc1cc(N2CCCC2)c(OC)cc1/C=C(/C#N)c1ccc(F)cc1,99,39,i,i,201,53*[inhibitor],101,-6,102
CC1COC(C)(CC(=O)NN2C(=O)c3ccccc3C2=O)O1 (stereo not drawn),104,-9,i,i,3,91,.,.,.
CN1CCC/C1=C/C=C1\SC(=S)NC1=O,151*,1,i,i,37,112,103,-2,105
O=C(CSc1ccc(-c2ccco2)nn1)NCc1ccccc1Cl,135*,1,i,i,-8,109,103,1,102
CCC1SC(CC)C(=O)N(CC(=O)Nc2ccc3c(c2)OCO3)C1=O (stereo not drawn),133*,0,i,i,-16,102,109,3,102
CCc1ccc(CN2CCC(n3nccc3NC(=O)Cc3ccccc3)CC2)o1,103,3,i,i,-7,106,.,.,.
CCOC(=O)c1ccc(S(=O)(=O)NNC(=O)c2cccc(N(C)C)c2)cc1,3.0*[inhibitor],4,i,i,-8,3.0*[inhibitor],98,-3,100
Cc1cccnc1NC(=O)CCNC(=O)c1ccccc1Cl,101,5,i,i,1,100,.,.,.
COc1ccc(C(C(=O)NC2CCCCC2)N(C(=O)c2sc(C)nc2C)c2ccc(OC)cc2)cc1 (stereo not drawn),46*[inhibitor],-14,i,i,4,60,100,-2,98
SMILES,MEKK3 PB1 HTS,MEKK2 mut-MEK5,CHT PAM,CHT block,SUMO Mot1 rescue,MEKK2wt PB1 HTS,MEKK2wt confirm,MEKK2mut confirm,MEKK3-MEK5 inh
O=C(c1c(F)cccc1F)N1CCN(CCOc2ccccc2)CC1,105,7,i,i,-7,105,.,.,.
Cc1nc2c(c(C)nn2-c2ccccc2)c(C)c1CCC(=O)NCCCOC(C)C,107,13,i,i,-10,108,.,.,.
C#CCOCCOCCOCCNc1nc(N2CCN(C(=O)[C@H]([C@@H](C)CC)n3cc([C@@H](N)CO)nn3)CC2)nc(N2CCN(C(=O)[C@H](Cc3ccc(O)cc3)n3cc([C@@H](N)CC(C)C)nn3)CC2)n1,75,3,i,i,-6,116,.,.,.
Cc1ccc(Cl)cc1NC(=S)N1CCC(c2ccccc2)C1 (stereo not drawn),107,4,i,i,-23,102,.,.,.
CCN(CC)C(=O)CC(c1ccc(OC)cc1)c1c(OC)cc(OC)c2ccc(=O)oc12 (stereo not drawn),117,4,i,i,-23,145*,102,2,100
Cc1nc2ccccc2n1S(=O)(=O)N(C)C,141*,10,i,i,4,125,102,1,101
COc1ccc(C2NN=C(c3c[nH]c4ccccc34)C2O)cc1 (stereo not drawn),93,213*,i,i,3,55*,96,-6,99
C#CCOCCOCCOCCNc1nc(N2CCN(C(=O)[C@H]([C@@H](C)CC)n3cc([C@@H](N)Cc4ccc(O)cc4)nn3)CC2)nc(N2CCN(C(=O)[C@H]([C@@H](C)CC)n3cc([C@@H](N)CC(C)C)nn3)CC2)n1,94,20,i,i,14,139*,134,19,101
COc1cc(/C=N/NS(=O)(=O)c2ccc(C)c([N+](=O)[O-])c2)cc([N+](=O)[O-])c1O,101,0,i,i,6,101,.,.,.
CCNC(=S)NNC(=O)C1CCCCC1,2.0*[inhibitor],-16,i,i,8,2.0*[inhibitor],103,-9,99
Cc1ccc(OCC(=O)NNC(=O)c2ccc3c(=O)n4c(nc3c2)CCC4)cc1,.,.,i,i,-12,.,.,.,.

# From PubChem BioAssay
